Screening data as filed in PubChem.
S1P2 antag: human S1P2 receptor antagonists, primary screen, cell-based | Sphingosine 1-phosphate receptor 2 (Homo sapiens), O95136 | cell-based S1P2 antagonist assay, inhibition at 5 uM | inhibition, % at 5 µM | hit rate 0.21% among 97,000 | AID 736, 2007; in the data active means inhibition above about 45%;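 further: CRE beta-lactamase reporter cells expressing human S1P2 stimulated with S1P; 0% = agonist at EC80 alone and 100% = agonist plus reference antagonist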
Target sequence (O95136 whole entry, looked up): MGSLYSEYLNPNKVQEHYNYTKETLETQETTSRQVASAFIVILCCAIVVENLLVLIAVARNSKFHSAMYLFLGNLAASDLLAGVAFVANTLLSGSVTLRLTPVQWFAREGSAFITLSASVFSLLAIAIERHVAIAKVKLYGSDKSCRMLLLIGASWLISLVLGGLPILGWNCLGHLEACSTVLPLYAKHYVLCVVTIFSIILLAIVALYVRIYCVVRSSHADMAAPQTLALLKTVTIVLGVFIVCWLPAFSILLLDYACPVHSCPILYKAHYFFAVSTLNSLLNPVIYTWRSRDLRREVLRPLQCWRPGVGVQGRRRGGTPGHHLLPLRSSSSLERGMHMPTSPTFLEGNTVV
GALR2 blocker: GALR2 antagonists in receptor-expressing cells, primary screen; Galanin receptor type 2 (Homo sapiens), O43603; antagonist mode; inhibition, % at 4 µM; hit rate 0.39% among 140,000; in the data active means inhibition above about 27%;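 further: cells stimulated with galanin 1-16 at roughly its EC80; 0% = agonist challenge control and 100% = basal control without agonist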
PLAP act: PLAP enzyme activators, biochemical, luminescence, HTS; Alkaline phosphatase, placental type (Homo sapiens), P05187; purified PLAP enzyme, luminescent substrate read-out; active compounds read high; activation fold at 20 µM; hit rate 1.2% among 96,000; AID 696, 2007; in the data active means activation fold above about 2
S1P2 ag: S1P2 receptor agonists, primary screen, cell-based; Sphingosine 1-phosphate receptor 2 (Homo sapiens), O95136; S1P2-expressing cell line, agonist reporter read-out; activation, % at 4.5 µM; hit rate 0.46% among 97,000; in the data active means activation above about 16%;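 further: 0% = vehicle low control and 100% = maximal reference agonist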
GALR2 agonist: GALR2 receptor agonists, primary screen, cell-based; hit rate 0.48% among 140,000; activation, % (concentration not given with the values); GALR2-expressing cells, agonist activation read-out; AID 803, 2007; in the data active means activation above about 5%, passing the limit was not always enough;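 further: 0% = vehicle buffer wells and 100% = reference agonist at full effect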
Active calls of the source: *; x = not tested or not shown. Only some compounds are listed: those with a hit (about 2% of all), similar ones and a draw of the others.

SMILES | S1P2 antag | GALR2 blocker | PLAP act | S1P2 ag | GALR2 agonist
CCOC(=O)C(=CN(CCc1ccccc1)CC(=O)OC)C(=O)OCC | x | -7 | x | x | -1
Cc1cc(C)c(NC(=O)/C(=C/c2ccccc2)c2ccccc2)c(C)c1 | x | -1 | x | x | -2
CCCCCCn1c2c(c(=N)c3c1CCC3)CCC2 | 0 | -3 | 0.8 | -5 | -2
Cc1cc(SCC(=O)c2cccs2)n2nc(C)c(-c3ccccc3)c2n1 | x | -14 | x | x | 0
NS(=O)(=O)c1ccc(N/C=C\C(=O)c2ccc3ccccc3c2)cc1 | x | -1 | x | x | 2
COc1ccccc1/C=N\N=C(\N)c1ccccn1 | x | 0 | x | x | -2
O=C(N/C=N/OCc1ccc(Cl)cc1Cl)NOCc1ncc(C(F)(F)F)cc1Cl | -16 | -15 | 2* | 1 | -1
CCOC(=O)c1c(C)[nH]c(C(=O)OC/C(O)=C(\C#N)c2nc3ccccc3[nH]2)c1C | 10 | -15 | 2.1* | 16* | -1
CCCn1c(SCC(=O)c2cc(C)c(C)cc2C)n[nH]c1=O | 4 | 1 | 2.2* | -7 | -2
O=[N+]([O-])c1cccc(-c2nc(-c3ccncc3)no2)c1 | 4 | 0 | 1 | 36* | -1
CC(=O)c1sc(Nc2nc3ccc(F)cc3s2)nc1C | -12 | 2 | 2.3* | 5 | 7
Cc1cccc(NC(=O)C(NS(=O)(=O)c2ccc3c(c2)CCC(=O)N3)c2ccccc2)n1 (configuration not stated) | 1 | 4 | 1.1 | -6 | 1
CCNC(=S)NNC(=O)c1cc(-c2cccc(OCC)c2)nc2ccccc12 | 0 | -26 | 2.7* | -2 | -1
CCN(CC)c1ccc2c(C)c(-c3ccc(N)cc3)c(=O)oc2c1 | x | 15 | 0.9 | x | 4
Cc1ccc(N2C(=O)c3n[nH]c(C)c3C2c2cccnc2)cc1 (configuration not stated) | 4 | -1 | 2.1* | -5 | -1
CS(=O)(=O)N(CC(=O)N1CCc2ccccc2C1)Cc1ccccc1 | 7 | -5 | 2.2* | -5 | 0
CCn1c(N)c(C(=O)NCC2CCCO2)sc1=S (configuration not stated) | 1 | 10 | 1 | -3 | -3
COc1cccc(NC(=S)NNC(=O)c2c([N+](=O)[O-])c(C)nn2C)c1 | 18 | -1 | 2.1* | -7 | -1
CCN(CC)c1nc(C#N)cc(-c2ccc(OC)cc2)n1 | -22 | -9 | 0.7 | 19* | 1
CCC(CC)C1C(C#N)=C(N)Oc2n[nH]c(C)c21 (configuration not stated) | 2 | -4 | 2.1* | -1 | -1
CCOC(=O)c1sc2nc(C3CC3)cc(-c3ccc(F)cc3)c2c1N | -16 | -7 | 1 | 38* | -1
CCOc1cccc(-c2nn3c(-c4cc(C)[nH]n4)nnc3s2)c1 | 14 | 8 | 2.4* | -5 | 0
Cn1c(CNc2ccccc2O)nc2ccccc21 | 18 | 17 | 2.4* | -4 | -1
CCCOC(=O)c1ccc(Oc2c(-c3ccc(OCC)cc3O)n[nH]c2C)cc1 | -11 | -5 | 2.2* | 0 | -3
Cc1ccccc1COc1ccc(/C(O)=C2/C(=O)C(=O)N(CCCn3ccnc3)C2c2ccco2)cc1 (configuration not stated) | x | x | 2.6* | x | x
SMILES | S1P2 antag | GALR2 blocker | PLAP act | S1P2 ag | GALR2 agonist
CCOC(=O)CSC1=N/C(=C\c2ccc(OC)c(OC)c2)C(=O)N1C | x | -18 | x | x | -1
c1ccc2c(c1)[nH]c1c(N3CCCC3)ncnc12 | 23 | 21 | 1 | -1 | 0
COc1cccc(Oc2cn[nH]c2-c2ccc(O)cc2O)c1 | 7 | -7 | 2* | -1 | -1
CC1CCCN(C/C(O)=C(\C#N)c2nc3ccccc3[nH]2)C1 (configuration not stated) | -12 | 11 | 2* | -6 | -3
CCCN(CCC)c1nc(N)c(C#N)c(CC#N)c1C#N | -42 | -8 | 1.2 | 16* | 0
O=c1c(S(=O)(=O)c2ccc(Cl)cc2)cn(Cc2ccccc2F)c2ccc(F)cc12 | x | -12 | x | x | -3
O=C(O)c1cccc2cccnc12 | 17 | 7 | 1 | -4 | -3
CCOc1ccc(S(=O)(=O)N2CCc3cc(OC)c(OC)cc3C2)cc1 | x | 7 | x | x | -2
O=C(N/N=C/c1cn(-c2ccccc2)nc1-c1cccs1)c1ccccc1F | x | 14 | x | x | -1
CCCn1c(C(=O)OC)cc2c1ccn2-c1ccc(F)cc1 | 7 | -17 | 1.1 | -1 | 5.6*
CCSc1ccc(-c2nn(-c3ccccc3)cc2/C=C(/C#N)C(=O)NCCCOC)cc1 | x | 0 | x | x | 5.9*
COc1ccccc1NC(=S)NNC(=O)c1cc(C)n(C)n1 | -13 | -6 | 2.8* | -1 | 0
O=C1NCCN1C(=O)N(c1ccccc1)c1ccccc1 | 1 | -1 | 1.1 | -4 | -1
COc1ccccc1C(=O)N1CCN(c2cccc(Cl)c2)CC1 | 3 | 6 | x | -4 | -1
Cc1nn(-c2ccccc2)c(Cl)c1/C=N/O | x | 3 | x | x | -1
Cc1ccc(C2c3sc(=O)[nH]c3SC3C(=O)NC(=O)C32)cc1 (configuration not stated) | x | 11 | x | x | -1
C=CCSc1nnc(NC(=O)c2nc(SCC)ncc2Cl)s1 | -2 | -26 | 1 | -4 | -1
COc1cc(S(=O)(=O)Nc2cccc(C)c2)ccc1NC(=O)c1ccncc1 | x | 2 | x | x | 0
O=C(NNC(=S)NC(=O)c1ccccc1[N+](=O)[O-])c1ccccc1[N+](=O)[O-] | -7 | -3 | 2.5* | -2 | -1
CCCn1c(C)cc(/C=C(\C#N)C(=O)OCC(=O)Nc2cccc(OC)c2)c1C | x | -12 | x | x | 0
CCc1sc(C(=O)NC2CCN(C)CC2)cc1Br | 3 | -3 | 1.4 | -3 | -2
COc1cc(/C=C/C(=O)O)ccc1OCc1ccccc1C#N | x | -4 | x | x | 1
COc1ccc(-c2noc(CCC(=O)N(C)c3cccc(C)c3)n2)cc1 | -11 | 1 | 1.5 | 1 | -2
Cc1nnc(-c2cnn(-c3ccccc3)c2N)n1Cc1ccc(F)cc1 | 6 | -2 | 0.9 | -2 | -2
COc1ccc(C(=O)C(CCCCC(CN(C)C)C(=O)c2ccc(OC)cc2)CN(C)C)cc1 (configuration not stated) | 11 | 7 | 1.4 | -1 | -3
COCCCNC(=S)NNC(=O)c1cccnc1 | -4 | -5 | 2.7* | -1 | -3
O=C(c1ccccc1)N1CCN(Cc2ccccc2)CC1 | -7 | 11 | x | -2 | 0
O=S(=O)(NCCc1cn2ccccc2n1)c1ccc2c(c1)CCCC2 | x | 6 | x | x | -1
COc1cc2c(cc1OC)C1=C(C#N)CCC(=O)N1CC2 | -27 | -22 | x | 62* | 0
CCCn1c(SCC(=O)NC(=O)Nc2ccc(C)cc2C)n[nH]c1=O | 9 | -5 | 1.2 | -1 | -1
